# Only a selection was taken, and hits are over-represented in it overall.
# aSyn 5UTR act: Activators via SNCA 5'UTR binding, MLPCN. alpha-synuclein 5'UTR reporter, activators screen. activity score, % (tested at 7.5 µM), hits read low. actives 7.1% (n = 300,000). AID 1814; in the data active means activity score below about -60%
# Active calls of the source: *.
SMILES,aSyn 5UTR act
O=C1CCC(=O)N1CCCCCc1nc(-c2ccccc2)no1,-103.8*
Clc1ccc(SCc2nc3ccccc3[nH]2)cc1,-112.1*
COc1ccc(NC(=O)c2coc(C)c2)cc1,-115.2*
Cc1cc(C)c2c(N)c(C(=O)Nc3ccccc3Br)sc2n1,-132.8*
Cc1ccc(-c2cc(C(=O)N3CCN(c4ccc(F)cc4)CC3)c3ccccc3n2)o1,-95.8*
N#C/C(=C(/O)COc1ccccc1)c1nc2ccccc2s1,-63.1*
CCc1cc2c(=O)c(-c3ccc4c(c3)OCCO4)coc2c(CN2CCCCC2C)c1O (stereo not drawn),-65.1*
Cc1cc(NCc2ccccn2)ccc1Br,-198.1*
O=C(N/N=C/c1ccccn1)NC12CC3CC(CC(C3)C1)C2,-105.1*
COc1ccc(CNc2ncc(-c3ccc(F)cc3)n2C)c2ccccc12,65.1
O=C(Nc1ccc(N2CCOCC2)c(F)c1)c1cccs1,-123.4*
CCOc1ccc(C(=O)OCC(=O)c2c(N)n(C)c(=O)n(C)c2=O)cc1OCC,-117.6*
CN(C)C(=O)c1ccc(COc2ccccc2Br)o1,-165.5*
COc1cccc(NC2SC(=O)N(c3ccccc3)C2=O)c1 (stereo not drawn),-97.0*
COCCCN1CN=C(Nc2nc3ccccc3o2)NC1,-81.7*
CCOC(=O)c1ccc(N2Cc3ccccc3C2=N)cc1,-77.8*
COc1ccccc1Nc1nc(C)cs1,-105.6*
O=C(CSc1nnc(-c2ccc(C(F)(F)F)cn2)o1)Nc1ccccc1Cl,-98.0*
c1ccc(OCc2nc(-c3ccncc3)no2)cc1,-81.8*
O=C(CSc1nnc(-c2cccc(Cl)c2)o1)Nc1ccc2c(c1)OCCO2,-180.3*
COc1cccc(CNC(=O)CCS(=O)(=O)c2ccc3c(c2)NC(=O)CO3)c1,98.7
CCSc1nnc2nc3[nH]c4c(C)cccc4c3nn12,-146.8*
O=c1c2cc(N3CCOCC3)ccc2[nH]c(=S)n1Cc1ccc(Cl)cc1,-121.5*
COc1ccc2c(c1)C1=NN(/C(C)=C\C(C)=O)C(c3ccccc3)C1CC2 (stereo not drawn),-140.8*
O=C(NCCCO)c1cc2c(cn1)[nH]c1ccccc12,-103.6*
SMILES,aSyn 5UTR act
CCCCOc1ccc(CSc2nncn2N)cc1,-85.5*
Cc1cc(N/N=C/c2cccc(Br)c2)nc2ccccc12,-241.1*
c1ccc(C[n+]2csc3ccccc32)cc1,-71.5*
Cc1ccc(NC(=O)Nc2ccccc2CC[N+](=O)[O-])cc1,-79.5*
CC(=Nc1ccccc1)c1sc2ccccc2c1O,-383.5*
CSc1nc(N)c(C(=O)Nc2ccc([N+](=O)[O-])cc2)s1,-66.2*
COc1ccc(OC)c(-c2nnc(-c3ccc(C)o3)o2)c1,-63.3*
COc1cccc(Nc2ncnc3sc(C)cc23)c1,-126.2*
O=c1oc2ccccc2cc1-c1ccc(O)cc1,-101.1*
CCCn1c(=O)c2ccccc2n2c(SCc3nc4ccccc4s3)nnc12,-159.6*
O=[N+]([O-])c1cccc(-c2cn(-c3ccccc3)c(=S)[nH]2)c1,-178.8*
Nc1c(C(=O)Nc2ccc3c(c2)OCCO3)nnn1Cc1ccc(Cl)cc1,-212.0*
CC(C)(C)C(=O)O/N=C(\N)COc1cccc(Cl)c1,-124.8*
COc1ccc(C(=O)Nc2ccc3c4c(cccc24)CC3)cc1,-84.0*
O=c1c2cnn(-c3ccccc3)c2nc(-c2cccs2)n1-c1cccc(Cl)c1,-63.1*
O=C(Nc1ccc2nc(-c3ccco3)[nH]c2c1)c1cccs1,-190.4*
Cc1ccc(NC(CC(=O)c2ccccc2)C(=O)O)cc1Cl (stereo not drawn),-125.2*
CC1CCN(C(=O)c2cc(-c3ccccc3O)on2)CC1,-82.0*
Cc1ccc(N=C2c3ccccc3C(=O)C2[N+](=O)[O-])cc1C (stereo not drawn),-109.7*
NC(=O)CSc1nnc(-c2ccc3c(c2)OCO3)o1,-91.3*
O=Cc1c(-c2ccc(Cl)cc2)oc2ccc(O)cc12,-118.2*
O=C(Nc1nc2c(F)c(F)c(F)cc2s1)c1ccco1,-178.7*
COc1cc2c(cc1OC)CN(C(=O)c1cc3ccccc3oc1=O)CC2,-98.8*
Nc1cc(C(F)(F)F)ccc1OCC1CCCO1 (stereo not drawn),-90.9*
COc1ccccc1CN=c1c([N+](=O)[O-])nn(-c2ccc3c(c2)OCCO3)n1O,-131.9*
SMILES,aSyn 5UTR act
O=C(NCCc1ccccc1)c1ccc(NS(=O)(=O)c2ccc3[nH]c(=O)[nH]c3c2)cc1,-72.3*
COc1ccc2oc(-c3ccc(C)c(NC(=O)CSc4ccc(Cl)cc4)c3)nc2c1,-133.3*
Cc1ccc(CN2CCN(CC(=O)N/N=C/c3ccccc3F)CC2)cc1,-62.7*
C/C(N)=C(/C#N)C(=O)CSc1nc2cc(Cl)ccc2s1,-115.6*
N/C(=N\OC(=O)C12CC3CC(CC(C3)C1)C2)c1ccccc1,-134.2*
O=C(Nc1ccc2ccccc2n1)c1ccccc1Cl,-70.9*
Cc1cc(C)c(C#N)c(SCc2nc3ccccc3[nH]2)n1,-172.6*
O=c1[nH]c(/C=C/c2ccc(Br)cc2)nc2ccccc12,-168.8*
COc1ccccc1N1C(=O)C(Cl)=C(Nc2ccccc2O)C1=O,-126.9*
CC(=O)c1ccc(Oc2ncnc3sccc23)cc1,-147.8*
Cc1cccc(Nc2nc(-c3cccs3)cs2)n1,-90.5*
COCCn1c(C)cc(C(=O)COC(=O)c2ccc(Cl)c(S(N)(=O)=O)c2)c1C,-103.3*
COc1cccc(C2=N/C(=C\N(C)C)C(=O)O2)c1,-133.0*
CCOC(=O)c1sc(NC(=O)c2cc3ccccc3o2)nc1C,-113.5*
CCCc1nc(-c2ccc(-c3ccc(F)cc3)cc2)no1,-144.5*
CCN(CC)S(=O)(=O)c1cccc(C(=O)N/N=C/c2cccc(O)c2O)c1,65.7
CCN(CC)S(=O)(=O)c1ccc(N=Nc2cc(C)cc(Br)c2O)cc1,-75.9*
COc1ccc(/C(N)=N/OC(=O)c2ccco2)cc1,60.2
Cc1c(O)ccc(/C(Cc2ccc3ccccc3n2)=N\N)c1O,-64.0*
CC(NC(=O)c1cc(COc2c(F)cccc2F)on1)c1cnn(-c2ccccc2)c1 (stereo not drawn),-90.8*
CCOC(=O)C1=NN(c2ccc(Cl)cc2)C(=O)C1,-144.0*
C/C(=N\NC(=O)c1ccccc1)c1ccc(C)c([N+](=O)[O-])c1,-109.0*
O=C(Oc1ccccc1/C=C\C(=O)c1cc2ccccc2o1)c1ccccc1,-299.6*
Cc1cc(NC(=O)c2ccc(C)c(C)c2)no1,-106.2*
CCOc1ccc(C2=Nc3ccc(Br)cc3C(c3ccc(N4CCOCC4)cc3)=NN2)cc1,-66.4*
SMILES,aSyn 5UTR act
COCc1cc(C)nc(SCC(=O)Nc2nc(C)cs2)c1C#N,55.1
c1ccc(Nc2nc(-c3cccs3)cs2)nc1,-165.3*
O=C(Nc1cc2c(cc1Cl)OCCCO2)c1ccc(F)cc1,-89.8*
CCOc1ccc(-c2cn3ccccc3n2)cc1[N+](=O)[O-],-159.9*
COc1cc(C(C#N)N2N=C(c3ccccc3)CC2c2ccccc2)ccc1O (stereo not drawn),-142.0*
COc1ccc(NC(=O)c2cc(F)c(F)cc2Cl)cc1Cl,-92.9*
CCc1ccc(NC(=O)c2cc(CC(C)C)on2)cc1,-120.5*
O=C(O)c1ccc2c3n(nc2c1)-c1ccc(Cl)cc1CO3,-160.7*
Cc1ccc(OCC(=O)O/N=C(\N)c2cccnc2)cc1,-88.1*
Nc1ccccc1C#CC(=O)c1ccccc1,-90.1*
c1ccc(CSc2nnc(-c3c[nH]c4ccccc34)o2)cc1,-151.5*
C=CCc1c(C)[nH]c2ccc(C)cc2c1=O,-85.7*
CC(C)C1Oc2ccccc2C(=O)N(CC(=O)c2ccc3c(c2)OCCO3)C1=O (stereo not drawn),-224.1*
Cc1c(Cc2ccc3c(c2)OCO3)sc(NC(=O)c2ccc3ccccc3c2)c1C(N)=O,-80.1*
CC(=O)C1CCCN(C(=O)c2ccc3oc(CCc4ccccc4)nc3c2)C1 (stereo not drawn),-94.0*

# Screening data: PubChem, Broad Institute
